# According to the supplement of paper PMC8728848:
# Shown is part of a subset that was picked to be rich in the strongest signals.
# B1: PX9896A-bth-573-26-573 (Bacteroides thetaiotaomicron) (protein)
# chain: ETNNLKTKEDMYKYFGTSKSMLTHVYSYMPQGYQLFATSGGIFTEDRYSMRDCASDDGEFGAYADNIQNTNNGNWSPIKTYDDSWTLYRGIRAANSFIAEIAQVDFTRYEHDGQYTNWMKQLKYFPYEARVLRAHYFFELARRYGDIAMPLEVLTEEEANTIGKTPFSEVISFIVSECDDAANNLPDSYVNEPGAEIGRVTKGFAMAVKSKALLYAASKLHNPSMDTELWKKSAKAAIDIINTGLYSLDPQESANNLDSKEVVLMRINGDDSDFEMFNLPLRMTAGTRTSSLIPYSNYPSQNLVDAFETVNGYKVTLENTGWVCEDPAFDPQSPYENRDKRFYRAILANGMSFKDYTIETFKGGADDGIVSQGGSPTGYFLRKYIQEATSFEPGKEAVSKHHWVIYRYAETLLTYAESMVNAFNDVNYTDETYKYSALWAINEVRKNADMPLIPSMGKDEFMERLYNEWRVEFAFEDHRFWDVRRWKIADTTQRELYGVKIEKQADGTFNFYKNLYETRNWRDCMYLYPIPQSELYKNTNLNPQNTGW
# Key:
# Assay in all cases: glycan array binding signal (z-score within array); higher = stronger binding
# Settings in all cases: glycan notation: IUPAC condensed, linker removed
# [1] = molecular target: GlcNAc(b1-3)Gal(b1-4)Glc
# Method in brief: (§1)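 The Consortium for Functional Glycomics database supplied 3228 glycan arrays, of which those lacking an available protein sequence were dropped. The binding signal, a within-array Z-score, was averaged across arrays of the same protein sequence and across linkers. Negative scores can be read as non-binding.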
# [2] = molecular target: GlcNAc(b1-3)Gal(b1-4)GlcNAc(b1-2)[GlcNAc(b1-3)Gal(b1-4)GlcNAc(b1-6)]Man(a1-6)[GlcNAc(b1-3)Gal(b1-4)GlcNAc(b1-2)Man(a1-3)]Man(b1-4)GlcNAc(b1-4)GlcNAc
# Method in brief: as §1
# [3] = molecular target: GlcNAc(b1-3)Gal(b1-4)GlcNAc(b1-3)Gal(b1-4)GlcNAc
# Method in brief: as §1
# [4] = molecular target: GlcNAc(b1-4)GlcNAc(b1-4)GlcNAc(b1-4)GlcNAc(b1-4)GlcNAc(b1-4)GlcNAc
# Method in brief: as §1
# [5] = molecular target: GlcNAc6S(b1-3)Gal(b1-4)GlcNAc
# Method in brief: as §1
# [6] = molecular target: Neu5Ac(a2-3)Gal(b1-3)GalNAc
# Method in brief: as §1
# [7] = molecular target: Neu5Ac(a2-3)Gal(b1-3)GlcNAc(b1-2)Man(a1-3)[GlcNAc(b1-4)][Neu5Ac(a2-3)Gal(b1-3)GlcNAc(b1-2)Man(a1-6)]Man(b1-4)GlcNAc(b1-4)GlcNAc
# Method in brief: as §1
# [8] = molecular target: Neu5Ac(a2-3)Gal(b1-4)GlcNAc(b1-2)[Neu5Ac(a2-3)Gal(b1-4)GlcNAc(b1-4)]Man(a1-3)[GlcNAc(b1-4)][Neu5Ac(a2-3)Gal(b1-4)GlcNAc(b1-2)[Neu5Ac(a2-3)Gal(b1-4)GlcNAc(b1-6)]Man(a1-6)]Man(b1-4)GlcNAc(b1-4)GlcNAc
# Method in brief: as §1
# [9] = molecular target: Neu5Ac(a2-3)Gal(b1-4)GlcNAc(b1-3)Gal(b1-4)GlcNAc(b1-2)Man(a1-3)[Neu5Ac(a2-3)Gal(b1-4)GlcNAc(b1-3)Gal(b1-4)GlcNAc(b1-2)Man(a1-6)]Man(b1-4)GlcNAc(b1-4)GlcNAc
# Method in brief: as §1
# [10] = molecular target: Neu5Ac(a2-3)Gal(b1-4)GlcNAc(b1-3)Gal(b1-4)[Fuc(a1-3)]GlcNAc
# Method in brief: as §1
# [11] = molecular target: Neu5Ac(a2-3)Gal(b1-4)[Fuc(a1-3)]GlcNAc(b1-2)Man
# Method in brief: as §1
# [12] = molecular target: Neu5Ac(a2-3)Gal(b1-4)[Fuc(a1-3)]GlcNAc(b1-3)GalNAc
# Method in brief: as §1
# [13] = molecular target: Neu5Ac(a2-3)Gal6S(b1-4)[Fuc(a1-3)]GlcNAc
# Method in brief: as §1
# [14] = molecular target: Neu5Ac(a2-3)[GalNAc(b1-4)]Gal(b1-4)GlcNAc(b1-3)GalNAc
# Method in brief: as §1
# [15] = molecular target: Neu5Ac(a2-6)Gal(b1-4)GlcNAc(b1-2)Man
# Method in brief: as §1
# [16] = molecular target: Neu5Ac(a2-6)Gal(b1-4)GlcNAc(b1-2)Man(a1-6)[GlcNAc(b1-2)Man(a1-3)]Man(b1-4)GlcNAc(b1-4)GlcNAc
# Method in brief: as §1
# [17] = molecular target: Neu5Ac(a2-6)Gal(b1-4)GlcNAc(b1-2)[Neu5Ac(a2-6)Gal(b1-4)GlcNAc(b1-4)]Man(a1-3)[GlcNAc(b1-4)][Neu5Ac(a2-6)Gal(b1-4)GlcNAc(b1-2)[Neu5Ac(a2-6)Gal(b1-4)GlcNAc(b1-6)]Man(a1-6)]Man(b1-4)GlcNAc(b1-4)GlcNAc
# Method in brief: as §1
# [18] = molecular target: Neu5Ac(a2-6)Gal(b1-4)GlcNAc(b1-2)[Neu5Ac(a2-6)Gal(b1-4)GlcNAc(b1-6)]Man(a1-6)[Neu5Ac(a2-6)Gal(b1-4)GlcNAc(b1-2)Man(a1-3)][GlcNAc(b1-4)]Man(b1-4)GlcNAc(b1-4)GlcNAc
# Method in brief: as §1
# [19] = molecular target: Neu5Ac(a2-6)Gal(b1-4)GlcNAc(b1-3)Gal(b1-4)GlcNAc(b1-3)Gal(b1-4)GlcNAc(b1-2)Man(a1-3)[Neu5Ac(a2-6)Gal(b1-4)GlcNAc(b1-3)Gal(b1-4)GlcNAc(b1-3)Gal(b1-4)GlcNAc(b1-2)Man(a1-6)]GalNAc
# Method in brief: as §1
# [20] = molecular target: Neu5Ac(a2-8)Neu5Ac(a2-3)[GalNAc(b1-4)]Gal(b1-4)Glc
# Method in brief: as §1
# [21] = molecular target: Neu5Ac(a2-8)Neu5Ac(a2-8)Neu5Ac(a2-3)Gal(b1-4)Glc
# Method in brief: as §1
# [22] = molecular target: Neu5Ac(a2-8)Neu5Ac(a2-8)Neu5Ac(a2-8)Neu5Ac(a2-3)[GalNAc(b1-4)]Gal(b1-4)Glc
# Method in brief: as §1
# [23] = molecular target: Neu5Ac(a2-8)Neu5Gc(a2-3)Gal(b1-4)GlcNAc
# Method in brief: as §1
# [24] = molecular target: Neu5Ac(b2-6)GalNAc
# Method in brief: as §1
# [25] = molecular target: Neu5Gc(a2-6)GalNAc
# Method in brief: as §1
binder,measurement,setting,value
B1,glycan array binding signal (z-score),[1],0.621
same,glycan array binding signal (z-score),[2],0.497
same,glycan array binding signal (z-score),[3],-0.759
same,glycan array binding signal (z-score),[4],-0.604
same,glycan array binding signal (z-score),[5],0.875
same,glycan array binding signal (z-score),[6],-0.359
same,glycan array binding signal (z-score),[7],-0.678
same,glycan array binding signal (z-score),[8],-0.635
same,glycan array binding signal (z-score),[9],-0.638
same,glycan array binding signal (z-score),[10],-0.535
same,glycan array binding signal (z-score),[11],-0.204
same,glycan array binding signal (z-score),[12],4.79
same,glycan array binding signal (z-score),[13],-0.756
same,glycan array binding signal (z-score),[14],-0.496
same,glycan array binding signal (z-score),[15],-0.386
same,glycan array binding signal (z-score),[16],-0.598
same,glycan array binding signal (z-score),[17],-0.093
same,glycan array binding signal (z-score),[18],-0.82
same,glycan array binding signal (z-score),[19],1.34
same,glycan array binding signal (z-score),[20],-0.414
same,glycan array binding signal (z-score),[21],-0.639
same,glycan array binding signal (z-score),[22],0.475
same,glycan array binding signal (z-score),[23],13.3
same,glycan array binding signal (z-score),[24],-0.726
same,glycan array binding signal (z-score),[25],-0.244
